This is part of a sample that, as a whole, favours compounds with a hit. Of some 83,000 tested, about 20% had one in any assay.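 48-hour exposure, single concentration, 96-well plates; percent growth endpoint where 0 means no net growth. Active: below 10.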 The source made the active and inactive calls.
Columns and labels:
Assay in all cases: NCI-60 one-dose screen, 48 h (100 = growth as untreated, 0 = no growth, -100 = all killed)
SK-MEL-2 melanoma = conditions: 10 µM unless noted
EKVX NSCLC = conditions: 10 µM unless noted
SN12C renal = conditions: 10 µM unless noted
UO-31 renal = conditions: 10 µM unless noted
TK-10 renal = conditions: 10 µM unless noted
ACHN renal = conditions: 10 µM unless noted
CAKI-1 renal = conditions: 10 µM unless noted
HL-60(TB) leukemia = conditions: 10 µM unless noted
CCRF-CEM leukemia = conditions: 10 µM unless noted
MOLT-4 leukemia = conditions: 10 µM unless noted
SR leukemia = conditions: 10 µM unless noted
RPMI-8226 leukemia = conditions: 10 µM unless noted
OVCAR-8 ovarian = conditions: 10 µM unless noted
OVCAR-5 ovarian = conditions: 10 µM unless noted
OVCAR-4 ovarian = conditions: 10 µM unless noted
SK-OV-3 ovarian = conditions: 10 µM unless noted
IGROV1 ovarian = conditions: 10 µM unless noted
OVCAR-3 ovarian = conditions: 10 µM unless noted
HS 578T breast = conditions: 10 µM unless noted
A498 renal = conditions: 10 µM

Measured: growth

CC[C@H](C)[C@H](NC(=O)c1cccn1C)C(=O)N(C)[C@H](C[C@@H](OC(C)=O)c1nc(C(=O)N[C@@H](Cc2ccccc2)C[C@H](C)C(=O)OC)cs1)C(C)C
active: HL-60(TB) leukemia -36.7% | OVCAR-3 ovarian -3.92%
inactive: SK-MEL-2 melanoma 20.4% | EKVX NSCLC 54.3% | SN12C renal 24.2% | UO-31 renal 38.9% | TK-10 renal 27.5% | ACHN renal 30% | CAKI-1 renal 25.1% | CCRF-CEM leukemia 18.7% | MOLT-4 leukemia 16.2% | SR leukemia 14.4% | RPMI-8226 leukemia 18.6% | OVCAR-8 ovarian 15.6% | OVCAR-5 ovarian 43.5% | OVCAR-4 ovarian 46.9% | SK-OV-3 ovarian 10.8% | IGROV1 ovarian 23% | HS 578T breast 27%

CC(=O)c1ccc(C(=O)NCC2CCC3(CC2)OOC2(CCCCC2)OO3)cc1
inactive: SK-MEL-2 melanoma 76.7% | SN12C renal 78% | TK-10 renal 86.3% | ACHN renal 64.6% | A498 renal 89.2% | CCRF-CEM leukemia 31.9% | MOLT-4 leukemia 63.4% | SR leukemia 39% | OVCAR-8 ovarian 84.6% | OVCAR-5 ovarian 70% | OVCAR-4 ovarian 75.4% | IGROV1 ovarian 12.2% | OVCAR-3 ovarian 83% | HS 578T breast 102%
active: EKVX NSCLC -1.77% | UO-31 renal -78.4% | CAKI-1 renal -29.9%

COc1cc([N+](=O)[O-])c2nc(C)ccc2c1[N+](=O)[O-]
inactive: SK-MEL-2 melanoma 102% | EKVX NSCLC 112% | SN12C renal 89% | UO-31 renal 74.9% | TK-10 renal 122% | ACHN renal 89.5% | CAKI-1 renal 104% | A498 renal 121% | CCRF-CEM leukemia 91.3% | MOLT-4 leukemia 98.2% | SR leukemia 82.2% | RPMI-8226 leukemia 80.7% | OVCAR-8 ovarian 89.1% | OVCAR-5 ovarian 131% | OVCAR-4 ovarian 103% | SK-OV-3 ovarian 119% | IGROV1 ovarian 109% | OVCAR-3 ovarian 44.2% | HS 578T breast 106%

C[C@@]1(CCCCCCCCCc2ccc(O)cc2)C[C@]2(C)OC(=O)C[C@@H]2OO1
active: IGROV1 ovarian -51.3%
inactive: SK-MEL-2 melanoma 117% | EKVX NSCLC 98.7% | SN12C renal 98.5% | UO-31 renal 16.7% | TK-10 renal 112% | ACHN renal 65.5% | CAKI-1 renal 65.1% | A498 renal 104% | CCRF-CEM leukemia 75.4% | MOLT-4 leukemia 78% | RPMI-8226 leukemia 83% | OVCAR-8 ovarian 94.5% | OVCAR-5 ovarian 94.7% | OVCAR-4 ovarian 85.5% | SK-OV-3 ovarian 122% | OVCAR-3 ovarian 126% | HS 578T breast 92.9%

CCCCCN(CCCCC)CC(O)c1cc(Cl)ccc1OC (configuration not stated)
active: RPMI-8226 leukemia 0.775% | IGROV1 ovarian 2.26%
inactive: SK-MEL-2 melanoma 32.8% | EKVX NSCLC 52.4% | SN12C renal 52.7% | UO-31 renal 25.2% | TK-10 renal 73.1% | ACHN renal 43.9% | CAKI-1 renal 28.7% | A498 renal 37.4% | MOLT-4 leukemia 34.9% | OVCAR-8 ovarian 63.1% | OVCAR-5 ovarian 53.7% | OVCAR-4 ovarian 42.9% | SK-OV-3 ovarian 53.6% | OVCAR-3 ovarian 28.6%

O=c1[nH]cc(N(CCCl)CCCl)c(=O)[nH]1
inactive: SK-MEL-2 melanoma 102% | EKVX NSCLC 101% | SN12C renal 59.3% | UO-31 renal 42.9% | TK-10 renal 86.8% | ACHN renal 15.5% | CAKI-1 renal 12.8% | A498 renal 101% | CCRF-CEM leukemia 31% | MOLT-4 leukemia 15.3% | SR leukemia 10.4% | RPMI-8226 leukemia 77.8% | OVCAR-5 ovarian 70.1% | OVCAR-4 ovarian 105% | SK-OV-3 ovarian 93.3% | IGROV1 ovarian 50.2% | OVCAR-3 ovarian 98.5% | HS 578T breast 87.8%

Clc1cc(N2CC2)nc(N2CC2)n1
active: CAKI-1 renal 5.82%
inactive: SK-MEL-2 melanoma 91% | EKVX NSCLC 107% | SN12C renal 48.5% | UO-31 renal 74.7% | TK-10 renal 104% | ACHN renal 22.2% | A498 renal 104% | CCRF-CEM leukemia 54.8% | MOLT-4 leukemia 46.6% | SR leukemia 34.7% | RPMI-8226 leukemia 80.4% | OVCAR-8 ovarian 64.5% | OVCAR-5 ovarian 102% | OVCAR-4 ovarian 95.2% | SK-OV-3 ovarian 71% | IGROV1 ovarian 109% | OVCAR-3 ovarian 107% | HS 578T breast 115%

O=C(O)C(O)C(O)C1[O][Sb]([c]2ccc([N+](=O)[O-])cc2)[O]C1CO (configuration not stated)
inactive: SK-MEL-2 melanoma 115% | EKVX NSCLC 105% | SN12C renal 90.4% | UO-31 renal 96.4% | TK-10 renal 98.4% | ACHN renal 101% | CAKI-1 renal 102% | A498 renal 83.6% | CCRF-CEM leukemia 98.5% | MOLT-4 leukemia 98.2% | SR leukemia 102% | RPMI-8226 leukemia 99.2% | OVCAR-8 ovarian 105% | OVCAR-5 ovarian 103% | OVCAR-4 ovarian 112% | SK-OV-3 ovarian 129% | IGROV1 ovarian 111% | OVCAR-3 ovarian 114% | HS 578T breast 93.8%

C[C@]12CCc3sc(-c4ccccc4O)nc3C1=CC[C@@H]1[C@@H]2CC[C@]2(C)C(=O)CC[C@@H]12
inactive: SK-MEL-2 melanoma 105% | EKVX NSCLC 99.7% | SN12C renal 101% | UO-31 renal 85.8% | TK-10 renal 104% | ACHN renal 98.8% | CAKI-1 renal 83.5% | HL-60(TB) leukemia 103% | CCRF-CEM leukemia 118% | MOLT-4 leukemia 94.7% | SR leukemia 109% | RPMI-8226 leukemia 107% | OVCAR-8 ovarian 105% | OVCAR-5 ovarian 104% | OVCAR-4 ovarian 108% | SK-OV-3 ovarian 102% | IGROV1 ovarian 103% | OVCAR-3 ovarian 104% | HS 578T breast 105%

CC1(C)CN1P(=O)(N1CC1(C)C)N1CC1(C)C (configuration not stated)
inactive: SK-MEL-2 melanoma 115% | EKVX NSCLC 124% | SN12C renal 109% | UO-31 renal 85% | TK-10 renal 118% | ACHN renal 112% | CAKI-1 renal 110% | A498 renal 102% | CCRF-CEM leukemia 106% | MOLT-4 leukemia 96.6% | SR leukemia 91.3% | RPMI-8226 leukemia 105% | OVCAR-8 ovarian 90.5% | OVCAR-5 ovarian 115% | OVCAR-4 ovarian 97.9% | SK-OV-3 ovarian 102% | IGROV1 ovarian 114% | OVCAR-3 ovarian 118% | HS 578T breast 93.8%

CCOP(=O)(Nc1ccc2c(c1)/C(=N/NC(N)=S)c1ccccc1-2)OCC
inactive: SK-MEL-2 melanoma 110% | EKVX NSCLC 92.9% | SN12C renal 81.9% | UO-31 renal 91.8% | TK-10 renal 104% | ACHN renal 89.9% | CAKI-1 renal 97.4% | A498 renal 96.3% | CCRF-CEM leukemia 85.6% | MOLT-4 leukemia 92% | SR leukemia 109% | RPMI-8226 leukemia 93.5% | OVCAR-8 ovarian 94.7% | OVCAR-5 ovarian 105% | OVCAR-4 ovarian 96.9% | SK-OV-3 ovarian 114% | IGROV1 ovarian 132% | HS 578T breast 82%

O=C1C=C2C(=CCOC2O)O1 (configuration not stated)
active: UO-31 renal -11.6% | TK-10 renal -37.2% | ACHN renal -18.7% | CAKI-1 renal -13.2% | OVCAR-8 ovarian -21.5% | OVCAR-3 ovarian -78.6%
inactive: SK-MEL-2 melanoma 10.4% | EKVX NSCLC 103% | SN12C renal 35.1% | A498 renal 107% | OVCAR-5 ovarian 41.5% | OVCAR-4 ovarian 25.4% | SK-OV-3 ovarian 100% | IGROV1 ovarian 42.9% | HS 578T breast 50%

C1CCC([PH+](C2CCCCC2)C2CCCCC2[PH+](C2CCCCC2)C2CCCCC2)CC1.[Au].[CH-]1CCCCC1CC1CCCC[N-]1 (configuration not stated)
active: SK-MEL-2 melanoma -55.7% | EKVX NSCLC -61.9% | SN12C renal -32% | UO-31 renal -81.4% | TK-10 renal -43.4% | ACHN renal -72.5% | CAKI-1 renal -31.3% | A498 renal -91.6% | CCRF-CEM leukemia -12.5% | MOLT-4 leukemia 0.501% | SR leukemia 1.21% | RPMI-8226 leukemia -8.82% | OVCAR-8 ovarian 5.9% | OVCAR-5 ovarian -37.2% | IGROV1 ovarian -29.4% | OVCAR-3 ovarian -86.5%

ClCCN(CCCl)c1ccc(/C=N\N=C\c2ccc(N(CCCl)CCCl)cc2)cc1
inactive: SK-MEL-2 melanoma 36.7% | EKVX NSCLC 47.1% | SN12C renal 36.3% | TK-10 renal 47.2% | ACHN renal 40.1% | A498 renal 75% | CCRF-CEM leukemia 25% | RPMI-8226 leukemia 39.8% | OVCAR-8 ovarian 33.8% | OVCAR-5 ovarian 107% | OVCAR-4 ovarian 53% | SK-OV-3 ovarian 19.6% | IGROV1 ovarian 71.5% | OVCAR-3 ovarian 55.7% | HS 578T breast 78.2%
active: UO-31 renal -16.2% | CAKI-1 renal 7.35%

COC(=O)CCC1=C(C)c2cc3[n-]c(cc4nc(cc5[n-]c(cc1n2)c(CCC(=O)OC)c5C)C=C4C)cc3C.[Cd+2]
inactive: SK-MEL-2 melanoma 32.4% | EKVX NSCLC 62.2% | SN12C renal 71.2% | UO-31 renal 71.7% | TK-10 renal 33.4% | ACHN renal 67.9% | CAKI-1 renal 63.3% | A498 renal 34.4% | OVCAR-8 ovarian 68.7% | OVCAR-5 ovarian 103% | OVCAR-4 ovarian 37.7% | SK-OV-3 ovarian 83.5% | IGROV1 ovarian 35.1% | HS 578T breast 39.8%
active: RPMI-8226 leukemia -1.53% | OVCAR-3 ovarian -58.1%

N#CC1(C#N)C(c2ccc(N(CCCl)CCCl)cc2)OC23CCCCC2C1(C#N)C(=N)O3 (configuration not stated)
inactive: SK-MEL-2 melanoma 122% | EKVX NSCLC 108% | SN12C renal 69.1% | UO-31 renal 72.1% | TK-10 renal 91.9% | ACHN renal 50.2% | CAKI-1 renal 55.8% | A498 renal 56.6% | CCRF-CEM leukemia 77% | RPMI-8226 leukemia 96.2% | OVCAR-8 ovarian 80.6% | OVCAR-5 ovarian 105% | OVCAR-4 ovarian 91.9% | SK-OV-3 ovarian 96.8% | IGROV1 ovarian 77% | OVCAR-3 ovarian 98.5% | HS 578T breast 101%

Nc1cc2nc3ccccc3nc2cc1N
inactive: SK-MEL-2 melanoma 107% | EKVX NSCLC 84.8% | SN12C renal 80.5% | UO-31 renal 74.2% | TK-10 renal 110% | ACHN renal 99.2% | CAKI-1 renal 101% | A498 renal 78.3% | MOLT-4 leukemia 91.1% | SR leukemia 82.4% | RPMI-8226 leukemia 80% | OVCAR-8 ovarian 83% | OVCAR-5 ovarian 99.9% | OVCAR-4 ovarian 84% | SK-OV-3 ovarian 82.3% | IGROV1 ovarian 96% | OVCAR-3 ovarian 92.1%

COc1cc(NCCCN=C(N)N)c2ncccc2c1
active: SN12C renal 2.57% | OVCAR-4 ovarian -95.8% | OVCAR-3 ovarian 7.99%
inactive: SK-MEL-2 melanoma 27.8% | EKVX NSCLC 70.6% | UO-31 renal 89.4% | TK-10 renal 80% | ACHN renal 100% | CAKI-1 renal 97.9% | A498 renal 73.6% | CCRF-CEM leukemia 95.8% | MOLT-4 leukemia 94.1% | SR leukemia 102% | OVCAR-8 ovarian 81.2% | OVCAR-5 ovarian 86.2% | SK-OV-3 ovarian 93.4% | IGROV1 ovarian 36% | HS 578T breast 88.8%
